Measured values taken from ChEMBL document CHEMBL3988442, “University of Dundee, Small-Polar-MMV Screening Library” (2021).
In all, about 38,000 compounds went through this assay and about 1,200 (3.2%) showed an effect of 50% or more. The median lay at about -58%. The full list was thinned out, with strong results kept by preference.

tested on: Plasmodium falciparum; assay: Calibr Malaria Delayed Death Assay SOP; format: functional, organism-based; parameters: scale not given: in the data most compounds retested in dose-response had high values; details: concentration 4.99e-06 (unit not given; other assays of the set use mol/L)

SMILES | Percent Effect
Cc1noc(CN(C)C2CCCN(Cc3noc(C4CC4)n3)C2)n1 (stereo unspecified) | -141.9%
Cc1cc(CN2CCC(C3CCN(Cc4cccnc4)CC3)C2)[nH]n1 (stereo unspecified) | 8.003%
CC(C)(C)OC(=O)N1CCCc2ccc(NCc3ccon3)cc21 | -36.28%
CCOCc1ncn2c1CN(C(=O)Nc1cccc(F)c1)CC2 | -77.13%
c1ccc(CCCN2CCOC(Cn3cccn3)C2)cc1 (stereo unspecified) | -23.01%
CCn1nc(C)c2nc(C(C)C)nc(NCc3ccccn3)c21 | 36.29%
CCn1cc(CN2CCCN(C3Cc4ccccc4C3)CC2)c(C)n1 | -9.026%
CCn1ncc2c1C(COC)N(C(=O)c1ccsc1)CC2.O=C(O)C(F)(F)F (stereo unspecified) | -121.1%
COc1ccc(CC(C)(O)CNC(=O)c2cccs2)cc1 (stereo unspecified) | 88.99%
Cn1cc(CN2CCC(CCC(=O)NCc3ccc(F)cc3)CC2)cn1 | -110.1%
Cc1cccc(NC(=O)CN(C)C(=O)c2scnc2C)n1 | -36.36%
NCC(=O)N1CCCCC1c1ccc(F)cc1 (stereo unspecified) | 85.19%
Cc1cc(CN2CCN(c3ccc4nncn4n3)CC2)no1 | -4.981%
CCN1C[C@H]2C[C@H](C(=O)Nc3ccccc3)[C@@H](C1)O2.O=C(O)C(F)(F)F | -59.56%
Cn1cc(CN2CCCC(CCc3ccccc3C(F)(F)F)C2)cn1 (stereo unspecified) | 87.33%
Cc1c(COC(C)C)cccc1NC(=O)N1CC[C@H](O)C1 | -81.26%
CCN1CCC2(CC1)CC(NCc1cccs1)c1ccccc1O2.O=C(O)C(F)(F)F.O=C(O)C(F)(F)F (stereo unspecified) | 85.8%
CN1CCN(C[C@@H]2OC[C@H]3CN(Cc4ccsc4)CC[C@H]32)CC1.O=C(O)C(F)(F)F.O=C(O)C(F)(F)F.O=C(O)C(F)(F)F | 7.397%
N#Cc1cc(Cl)ccc1N1CCN(C(=O)C2CCC2)CC1 | -79.7%
Cc1ccc(C(=O)N2CCCCC2CN(C)C)cc1 (stereo unspecified) | -61.09%
CSCCCN1C[C@H](NC(=O)c2cc(C3CC3)on2)[C@@H](C2CC2)C1 | 21.88%
Cc1ccccc1SCC(=O)NC1CCC(O)CC1 (stereo unspecified) | -39.35%
N#CC1CCCN(c2nc(-c3ccccc3)nc3c2CCNCC3)C1 (stereo unspecified) | 79.11%
CCCN1C(=O)CC(N2CCN(c3ccc(F)cc3)CC2)C1=O (stereo unspecified) | -22.99%
O=C(C1CC1)N1CCC(C(=O)N2CCC(c3ccc(F)cc3)C2)CC1 (stereo unspecified) | -98.79%
CCc1ccc2nc(C)cc(C(=O)N[C@@H]3CCCNC3)c2c1 | 64.11%

SMILES | Percent Effect
CC(NCC1CCN(CCO)CC1)c1cccc(Cl)c1 (stereo unspecified) | 84.07%
CN(C)CCNCC1COCc2c(-c3ccnn3C)nnn2C1 (stereo unspecified) | -61.69%
COc1ccc(OCC2CCCN(c3nc(CO)cs3)C2)cc1 (stereo unspecified) | -52%
CCN(C)CC1CCN(c2ncc(Br)cn2)C1 (stereo unspecified) | -58.14%
CC(C)C(C)NC(=O)Nc1cccc2c1CCN(S(C)(=O)=O)C2 (stereo unspecified) | -62.13%
Cc1ccsc1CN(C)Cc1ncccc1C(=O)O | -86.93%
Cc1nc(N2CCCC2)nc2c1CCN(C(=O)C(C)C)CC2 | -54.78%
CC/C=C(\C)CN1CCC(CNC(=O)c2ccc(=O)[nH]c2)CC1 | -93.37%
Cc1ccc(Cl)cc1NC(=O)Nc1c[nH]c(=O)[nH]c1=O | -189.6%
CNc1cncc(C2CCCN2Cc2ccnc(N3CCCC3)n2)n1 (stereo unspecified) | -40.21%
COc1cc2c(cc1CNC(=O)Cc1ccc(C)nc1)OC(C)C2 (stereo unspecified) | -97.01%
CN1CCC2(CC1)CN(Cc1ccc(C3CCCCO3)o1)CCCN2C (stereo unspecified) | 80.31%
CCCN(C)CC1CCN(c2ncc(Br)cn2)C1 (stereo unspecified) | -74.37%
CN1CCC(N(Cc2ccncc2)Cc2nc3c(s2)CCCC3)CC1 | 7.357%
CC(C)c1cc(NC(=O)c2ccc(C(=O)NC(C)(C)C)cc2)[nH]n1 | 62.94%
COc1ccc(F)c(CN2CCCC(O)(CNC3CCCCC3)C2=O)c1 (stereo unspecified) | 69.02%
Cc1cc(C)n(CC(C)NCCN2CCc3ccccc32)n1 (stereo unspecified) | 52.4%
O=C(NCc1cc2n(n1)CCCNC2)C1(c2ccccc2)CCCCC1 | 72.51%
COc1ccc(C2OC(COc3ccc(C)cc3)=NN2C(C)=O)cc1 (stereo unspecified) | -155.6%
Cc1ccc(F)c(S(=O)(=O)NCCc2nnc[nH]2)c1 | -33.36%
CN(Cc1ncc(C(C)(C)C)o1)CC1CCCN1c1cccnn1 (stereo unspecified) | 79.78%
CCN1C(=O)C(C#N)=C(C)/C(=C/C2=Cc3ccccc3OC2)C1=O | -95.4%
COc1cc(C#N)ccc1OC12CCCN(CC1)C2 (stereo unspecified) | -68.61%
O=C(NCC1CC1)[C@@H]1CC[C@@H]2[C@@H](CCN2Cc2ccc(F)c(F)c2)O1.O=C(O)C(F)(F)F | -53.52%
Fc1cccc(CN2CCOC3(COCCN(CC4CC4)C3)C2)c1.O=C(O)C(F)(F)F.O=C(O)C(F)(F)F (stereo unspecified) | 61.62%
Cc1cc2[nH]c(=O)oc2cc1S(=O)(=O)N1CCC(N2CCCC2=O)CC1 | -16.02%

SMILES | Percent Effect
Cn1cccc1C(=O)N1Cc2c(CN3CCCCC3)nn(C)c2C1 | -1.788%
Cc1c(C)n(-c2ccccn2)c2nc3c(c(N)c12)CCCC3 | 19.64%
O[C@@H]1CN(CC2=Cc3cc(Cl)ccc3OC2)CC[C@H]1N1CCCCCC1 | -10.35%
FC(F)(F)C1CN(Cc2cccc(OCc3ccccn3)c2)CCO1 (stereo unspecified) | -40.76%
COCCN(C)C[C@@H]1CN(C(=O)c2cccc(C#N)c2)C[C@@H]1CO | -70.73%
CN(C)CCN1CCN(Cc2cccs2)Cc2cccnc21.O=C(O)C(F)(F)F.O=C(O)C(F)(F)F.O=C(O)C(F)(F)F | 77.04%
Fc1ccc(-n2cccn2)c(CN2CCCCC2CCn2ccnc2)c1 (stereo unspecified) | 3.883%
Cc1noc(C)c1CN1CCO[C@H]2CN(C3CCOCC3)C[C@H]21.O=C(O)C(F)(F)F | 1.266%
O=C(CCc1ccsc1)NCC1CCN(Cc2cccs2)CC1 | 58%
O=C(CNCC1(O)CCCN(Cc2cccc(F)c2F)C1=O)NC1CC1 (stereo unspecified) | -101.8%
c1cc2occc2c(N2CCCC(c3nncn3C3CC3)C2)n1 (stereo unspecified) | -31.64%
N#Cc1ccc(OCC(O)CN2CCc3cncnc3C2)cc1 (stereo unspecified) | -94.24%
CC(C)NC(=O)[C@@H]1C[C@H]2NCC[C@H]2O1.Cl | -114.2%
CC(C)Nc1nc(N2CCCC2)nc2c1CCN(S(C)(=O)=O)CC2.O=C(O)C(F)(F)F.O=C(O)C(F)(F)F | 51.48%
CN1CCCC1c1ccc(C(=O)Nc2c3c(nn2C)CCC3)s1 (stereo unspecified) | -68.39%
CCCc1nnc(N2CCC3(CC2)CN(C)C(=O)O3)o1 | -93.43%
c1csc(C(CNCc2cccc3c2OCO3)N2CCOCC2)c1 (stereo unspecified) | 39.98%
CC(C)N(CCNC(=O)c1ccc(S(=O)(=O)NC2CC2)cc1)C(C)C | 3.108%
Cc1nc2c(c(NCC(c3ccccc3C)N(C)C)n1)CCNC2 (stereo unspecified) | -11.95%
C[C@@H]1CN(C(=O)c2cc(Cn3ccc4ccccc43)[nH]n2)C[C@H](C)O1 | -126.8%
Cc1nc(CNC(=O)NC2CCCN(c3ncccn3)C2)cs1 (stereo unspecified) | -24.32%
O=C(Cc1ccccc1Cl)NCCN1CCC(c2cccs2)CC1 | 62.17%
CCN(CC1CN(Cc2c(C)noc2C)CCO1)c1cccnn1 (stereo unspecified) | -53.53%
Cc1ncc(CN(C)CCO)c2cc(C(=O)c3ccc(Br)cc3)oc12.Cl | 47.82%
O=C(NCCOc1ccc(Cl)cn1)Nc1nccs1 | -1.653%
Cc1nc(CN(C)C2CCN(Cc3nc4c(F)cccc4[nH]3)C2)no1 (stereo unspecified) | -2.567%

SMILES | Percent Effect
CC(NCc1ccc(F)cc1)c1ccc2[nH]c(=O)[nH]c2c1 (stereo unspecified) | -45.16%
C[C@@H](O)CNC(=O)c1nc(Cc2c(Cl)cccc2Cl)no1 | -61.62%
Cc1ccc(N(C)C2CCN(C(=O)CCc3ccco3)CC2)nn1 | -48.98%
COc1ccc(OC)c(C(C)NS(=O)(=O)c2cn(C)nc2C)c1 (stereo unspecified) | -72.91%
CC(=O)N(C)CC(=O)NCC1(c2cccc(C)c2)CCCC1 | -51.91%
Cc1ccc(S(=O)(=O)Nc2ccc(C)c(C(=O)O)c2)s1 | -129.6%
C[C@@H]1CN(Cc2ccncc2)C[C@]1(C)O | -25.52%
Cc1cc(N2CCC(NC(=O)CCc3ccco3)CC2)nc(C)n1 | -35.38%
OCCN1CCN(Cc2coc(-c3cccc(F)c3)n2)CC1 | -200.4%
Cc1ccccc1Oc1ncccc1CNC1CCC1 | 31.34%
CN1CCN(c2ccc(Cl)cc2NC(=O)c2ccco2)CC1 | 41.12%
COc1ncccc1CNC1CCc2c(ccc(=O)n2CC2CC2)C1.O=C(O)C(F)(F)F.O=C(O)C(F)(F)F (stereo unspecified) | -69.76%
CCn1ncc2c1CCCC2NCC1=Cc2ccccc2OC1 (stereo unspecified) | -139.8%
CCN1CCC(CNCc2c[nH]nc2C(C)(C)C)C1.Cl (stereo unspecified) | -150.6%
CC(=O)N1CCC(c2nc3ccc(-c4ccnn4C)cn3n2)CC1.O=C(O)C(F)(F)F | -57.67%
O=C(NCCCO)c1cc(-c2cc[nH]n2)n2ccccc12.O=C(O)C(F)(F)F | -31.15%
COc1ccccc1-c1ncc(CN2CCCC[C@H](N(C)C)C2)s1 | 69.91%
Cc1cccc(C2CCCN(C(=O)c3ccncc3)C2)n1 (stereo unspecified) | -31.2%
CN(C)CCCNCC1CCOC(C)(C)C1 (stereo unspecified) | 16.23%
COc1ccc(S(=O)(=O)N2CCC(Cn3ccnc3)CC2)cc1 | -82.14%
Cc1[nH]ncc1C(C)NCc1ccc(F)cc1 (stereo unspecified) | -52.77%
O=C(CN1CCCC(Cn2cncn2)C1)NCCc1cccs1 (stereo unspecified) | -76.44%
O=C(NCCCn1ccccc1=O)c1cnc(-c2ccsc2)s1 | -39.04%
